# Experimental data: PubChem BioAssay (NCATS)
# Inconclusive results are not listed. A call without a number means that no potency is given here. A number with no mark means an inactive call. The source made the active and inactive calls. The call rests on the fitted dose curve; in most records, active means well fitted inhibition curve with a large enough effect in the repeat runs; inconclusive means weak or mixed curves; inactive means no such curve, though single readings can be large or run the other way.
# Target: Cytochrome P450 2C9 (Homo sapiens) (UniProt P11712)
# Sequence (P11712 whole entry, looked up): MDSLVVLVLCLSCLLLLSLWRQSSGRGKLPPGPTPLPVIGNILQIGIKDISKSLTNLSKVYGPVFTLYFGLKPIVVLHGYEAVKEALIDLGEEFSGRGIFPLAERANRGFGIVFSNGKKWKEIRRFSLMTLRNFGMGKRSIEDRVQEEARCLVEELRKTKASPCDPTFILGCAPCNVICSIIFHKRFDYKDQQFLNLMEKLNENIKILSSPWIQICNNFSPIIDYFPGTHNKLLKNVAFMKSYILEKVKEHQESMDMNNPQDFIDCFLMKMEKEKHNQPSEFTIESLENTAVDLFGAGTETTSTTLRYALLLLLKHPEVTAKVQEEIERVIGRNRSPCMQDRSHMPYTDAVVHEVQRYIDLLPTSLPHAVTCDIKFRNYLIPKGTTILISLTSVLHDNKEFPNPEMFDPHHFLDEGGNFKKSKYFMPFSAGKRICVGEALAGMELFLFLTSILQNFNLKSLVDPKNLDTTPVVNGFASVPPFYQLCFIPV
# Assay: Cytochrome P450 family 2 subfamily C member 9 (CYP2C9) small molecule antagonists: luciferase biochemical (cell-free) qHTS assay (AID 1645842); further: nearly all actives have a fitted effect of over 55% in size
# Settings: P450-Glo CYP2C9 enzyme assay, luciferin luminescence; series mostly up to 57.4 µM
# Protocol: National Center for Advancing Translational Sciences [NCATS] Assay Overview: Cytochrome P450 (CYP) enzymes are membrane-bound hemeproteins that play a key role in metabolism of drugs and xenobiotics. Assaying the effect of chemicals on CYP isozymes is useful to minimize the adverse drug reactions and toxicities in drug development process. Chemical compounds were tested for their effect on CYP enzyme activities by using P450-Glo (TM) screening systems (Promega Corporation, Madison, WI). These systems provide a luminescent method containing proluciferin substrates and are converted to luciferin products by CYP isozymes. The luciferin products formed are detected with a luciferin detection reagent, and the amount of light produced is proportional to CYP activity. P450-Glo (TM) CYP2C9 screening system (Catalog. No. V9790) was used to detect the compounds that interfere in CYP2C9 activity.
# Assay Protocol Summary: Two ul of enzyme-substrate mix supplemented with 0.4% Bovine Serum Albumin was dispensed into medium binding white/solid 1536-well plates (Greiner Bio-One North America Inc., Monroe, NC) using a Flying Reagent Dispenser (FRD, Aurora Discovery, San Diego, CA). […] The assay plates were incubated at room temperature for 10 min. Then 2 ul of NADPH regeneration solution was added to each well of the assay plates using an FRD and incubated at 37C for 1 h. The reaction was stopped by adding 4 ul of detection reagent using an FRD and after 20 min incubation at room temperature, the luminescence signal was measured using a ViewLux plate reader (Perkin Elmer, Shelton, CT). Data were expressed as relative luminescence units.
# Potency means the concentration at half of the fitted maximal effect.
SMILES,Potency,"activity change, negative = inhibition"
CN1[C@@H]2CC[C@H]1CC(OC(=O)C(O)c1ccccc1)C2 (stereo not given in full),inactive,
O=Cc1ccccc1C=O,inactive,
CC1CC(OC(=O)C(O)c2ccccc2)CC(C)(C)N1C (stereo not given),inactive,
Oc1cccc(O)c1,inactive,
CC(C)(O)c1ccccc1CC[C@@H](SCC1(CC(=O)O)CC1)c1cccc(/C=C/c2ccc3ccc(Cl)cc3n2)c1,inactive,
CCN(CC)CCCC(C)Nc1c2ccc(Cl)cc2nc2ccc(OC)cc12 (stereo not given),inactive,
N[C@@H](CSCCCO)C(=O)O,inactive,
O=S(=O)(O)c1cc(I)c(O)c2ncccc12,inactive,
CC1(C)[C@@H]2CC[C@@]1(C)C(=O)C2,inactive,
CN(C)CCCO[C@@H]1[C@H]2OC(C)(C)O[C@H]2O[C@@H]1C(O)CO (stereo not given in full),inactive,
Cc1c(O)cccc1C(=O)N[C@@H](CSc1ccccc1)[C@H](O)CN1C[C@H]2CCCC[C@H]2C[C@H]1C(=O)NC(C)(C)C,15.5 µM (active),
CCOC(=O)[C@H](CCc1ccccc1)N[C@@H](C)C(=O)N1C(=O)N(C)C[C@H]1C(=O)O,inactive,
CS(=O)(=O)c1ccc([C@@H](O)[C@@H](CF)NC(=O)C(Cl)Cl)cc1,inactive,
CN(C)CCOC(C)(c1ccccc1)c1ccccn1 (stereo not given),inactive,
CCCCN1CCCC[C@H]1C(=O)Nc1c(C)cccc1C,inactive,
c1ccc2c(CC3=NCCN3)cccc2c1,inactive,
CC(=O)Oc1c(C)c(C)c2c(c1C)CC[C@@](C)(CCC[C@H](C)CCC[C@H](C)CCCC(C)C)O2,inactive,
O=C(O)CC(O)C(=O)O (stereo not given),inactive,
C[C@@H]1CCN(C(=O)[C@H](CCCN=C(N)N)NS(=O)(=O)c2cccc3c2NC[C@H](C)C3)[C@@H](C(=O)O)C1,inactive,
CC/C=C(\C(=O)N[C@@H]1C(=O)N2C(C(=O)OCOC(=O)C(C)(C)C)=C(COC(N)=O)CS[C@H]12)c1csc(N)n1,15.5 µM (active),

SMILES,Potency,"activity change, negative = inhibition"
O=C1NS(=O)(=O)c2ccccc21,inactive,
CCCn1cnc2c1c(=O)n(CCCCC(C)=O)c(=O)n2C,inactive,
O=c1[nH]c(=O)c2[nH]c(=O)[nH]c2[nH]1,,8.18% [at 11.5 µM]
C[C@H]1O[C@H](O[C@H]2[C@H](O)[C@@H](O)[C@@H](O[C@H]3[C@H](O)[C@@H](O)[C@H](O)O[C@@H]3CO)O[C@@H]2CO)[C@H](O)[C@@H](O)[C@@H]1N[C@H]1C=C(CO)[C@@H](O)[C@H](O)[C@H]1O,inactive,
Oc1ccc(C(O)CNCCCCCCNCC(O)c2ccc(O)c(O)c2)cc1O (stereo not given),inactive,
CCCCOc1cc(C(=O)OCCN(CC)CC)ccc1N,inactive,
Cc1cccc(C)c1NC(=O)CN(CC(=O)O)CC(=O)O,inactive,
CCCCCCCCCCCCCCCCCCOCC(O)CO (stereo not given),inactive,
CC[N+](CC)(CC)CCOc1ccc(/C=C/c2ccccc2)cc1,inactive,
CCCCc1ncc(/C=C(\Cc2cccs2)C(=O)O)n1Cc1ccc(C(=O)O)cc1,inactive,
O=C1NC(=O)[C@@]2(CCOc3ccc(F)cc32)N1,inactive,
CN(C)CCC=C1c2ccccc2CCc2ccccc21,inactive,
Nc1cc(=O)[nH]c(N)n1,inactive,
CCN(CC)CCNC(=O)c1cc(Cl)c(N)cc1OC,inactive,
O=c1[nH]cnc2c1ncn2[C@@H]1O[C@H](CO)[C@@H](O)[C@H]1O,inactive,
CN(C)CCN(Cc1ccccc1)c1ccccn1,inactive,
CC(C)(C)NCC(O)COc1ccc(NC(=O)NC2CCCCC2)cc1 (stereo not given),inactive,
CCCCC/C(C=O)=C\c1ccccc1,inactive,
O=C(CCCN1CCN(c2ccccn2)CC1)c1ccc(F)cc1,12.3 µM (active),
Cc1cc2c(cc1S(N)(=O)=O)S(=O)(=O)CCC2,inactive,
